Assay outcomes as filed in PubChem.
CRFBP-R2 agonist: CRF-BP/CRF-R2 complex agonism. HEK293 CRF-R2/CRF-BP, calcium dye fluorescence (FLIPR); percent of saturating CRF peptide response. activation, % at 13.2 µM. 350,000 tested, 0.46% active. AID 588473;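 active = activation of at least 50%, plus an integration ratio under a set limit after plate pattern correction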
IDE cell activ: IDE (human) activation, cell-based | activation, % at 5.96 µM | HEK cells, FAbeta-B cleavage, fluorescence polarization; 0% vehicle, 100% cell-free pure enzyme wells | 340,000 tested, 0.073% active | P14735 | AID 493087;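 active = activation above the mean of all tested compounds plus 3 SD, set per screening campaign, cut at about 17% in these data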
Target sequence (P14735 whole entry, looked up): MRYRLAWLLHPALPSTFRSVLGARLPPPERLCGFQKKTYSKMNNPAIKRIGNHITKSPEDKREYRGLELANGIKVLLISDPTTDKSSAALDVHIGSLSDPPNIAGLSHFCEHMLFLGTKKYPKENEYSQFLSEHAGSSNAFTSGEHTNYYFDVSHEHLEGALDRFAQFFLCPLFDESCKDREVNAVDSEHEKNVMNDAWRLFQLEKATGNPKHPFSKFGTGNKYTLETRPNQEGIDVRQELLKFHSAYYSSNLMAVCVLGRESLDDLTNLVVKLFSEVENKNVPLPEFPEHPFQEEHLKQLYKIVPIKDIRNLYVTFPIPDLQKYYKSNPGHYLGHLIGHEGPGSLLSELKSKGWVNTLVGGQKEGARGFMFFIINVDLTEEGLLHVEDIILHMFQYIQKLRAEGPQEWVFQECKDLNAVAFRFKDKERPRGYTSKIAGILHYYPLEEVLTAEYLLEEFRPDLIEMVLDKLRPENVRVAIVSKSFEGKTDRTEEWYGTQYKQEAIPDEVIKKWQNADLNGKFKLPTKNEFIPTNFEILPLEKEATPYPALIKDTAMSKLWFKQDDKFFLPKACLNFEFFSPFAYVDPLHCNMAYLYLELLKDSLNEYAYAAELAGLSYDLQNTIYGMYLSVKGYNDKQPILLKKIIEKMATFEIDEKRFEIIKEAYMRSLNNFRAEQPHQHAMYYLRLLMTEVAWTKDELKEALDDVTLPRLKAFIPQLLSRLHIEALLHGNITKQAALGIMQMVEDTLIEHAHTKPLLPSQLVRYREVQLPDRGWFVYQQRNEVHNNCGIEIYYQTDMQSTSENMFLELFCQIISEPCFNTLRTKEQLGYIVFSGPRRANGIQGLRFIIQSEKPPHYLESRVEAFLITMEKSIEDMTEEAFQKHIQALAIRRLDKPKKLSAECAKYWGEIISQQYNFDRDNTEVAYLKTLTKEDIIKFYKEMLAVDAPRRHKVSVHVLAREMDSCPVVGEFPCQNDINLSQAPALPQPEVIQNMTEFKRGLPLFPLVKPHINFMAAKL
TPT1 inh: inhibitors of Candida albicans tRNA 2'-phosphotransferase TPT1; recombinant caTPT1, FP RNA substrate dephosphorylation; inhibition, % at 5 µM; 300,000 tested, 0.81% active;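 active = inhibition above the mean of all tested compounds plus 3 SD, set per screening campaign, cut at about 24% in these data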
Myeloid diff MLP: compounds promoting myeloid differentiation | ER-HoxA9 myeloid progenitors, lysozyme-GFP differentiation, flow cytometry | calls only at 10 µM | 360,000 tested, 1% active | AID 624256;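 active = normalized GFP-positive differentiation at or above the plate's own cutoff, the solvent-only control mean plus 3 SD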;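 note: cells exposed to compound for four days before flow analysis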
CRFBP-R2 block: antagonists of CRF-binding protein/CRF-R2 receptor complex. 350,000 tested, 0.59% active. inhibition, % at 11.8 µM. HEK293 CRF-R2/CRF-BP, CRF-induced calcium fluorescence;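 active = inhibition of the ligand-induced calcium signal above about 50% at the single tested concentration, limit read from the data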
IDE inh: inhibitors of human insulin-degrading enzyme in cells. P14735. HEK cells, FAbetaB cleavage, fluorescence polarization. inhibition, % at 5.59 µM. 320,000 tested, 0.41% active;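 active = percent inhibition above the average of all tested compounds plus 3 SD, set per screening campaign, cut at about 16% in these data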;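 note: IDE supplied by intact live HEK cells; FP after avidin binding of uncleaved biotin substrate so inhibition keeps polarization high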
Large screens that a line does not name were inactive. Rows were chosen to be rich in hits. Some 2.6% of all compounds tested hit in one or more screens of this group.

COc1ccc(C(CC(=O)Nc2ccc(F)cc2)c2ccccc2)cc1 (centres undefined)	CRFBP-R2 block 52
COc1ccc(NC(=O)C2CCCC2)cc1	none
Cc1ccc(NN2C(=O)C=C(c3ccc(Cl)cc3)C2=O)cc1	CRFBP-R2 agonist 61
O=C1c2ccccc2-c2onc3ccc(NCCCn4ccnc4)c1c23	CRFBP-R2 agonist 193.5 (no result: IDE cell activ, Myeloid diff MLP)
CSc1ccccc1C(=O)C1CCCN(C(=O)NC(C)C)C1 (centres undefined)	none
O=C(COC(=O)c1ccc(O)cc1O)NC(=O)Cc1ccccc1	none (no result: TPT1 inh, IDE inh)
CCOC(=O)CC(=O)CSc1nc(-c2ccccc2)cc(-c2ccccc2)c1C#N	Myeloid diff MLP active
O=c1c([N+](=O)[O-])cn(Cc2ccccc2)c(=O)n1Cc1ccccc1	CRFBP-R2 agonist 56 (no result: TPT1 inh, IDE inh)
Cc1cccc(NC(=O)c2ccc([N+](=O)[O-])o2)c1C	Myeloid diff MLP active
CC(=O)COc1ccc2c(c1C)O/C(=C\c1ccco1)C2=O	Myeloid diff MLP active
CCOc1ccc(NC2=CC(=O)C(=O)c3ccccc32)cc1	Myeloid diff MLP inconclusive (no result: TPT1 inh, IDE inh)
O=c1ccc2cc(S(=O)(=O)NCc3ccccc3)ccc2[nH]1	CRFBP-R2 block 99
CCOC(=O)c1[nH]c(C)c(C(=O)/C=C/c2ccc(C(=O)O)cc2)c1C	none
Cc1nnc(C)n1/N=C/c1cccs1	CRFBP-R2 block 55
CC(C)N1CCc2c(sc(NC(=O)c3ccc(S(=O)(=O)N4CCCCC4C)cc3)c2C(N)=O)C1 (centres undefined)	Myeloid diff MLP inconclusive
CCCN(CC(=O)Nc1ccccc1C)C(=O)C1CCCN(C(=O)c2ccc(Cl)cc2)C1 (centres undefined)	Myeloid diff MLP active (no result: TPT1 inh)
O=S(=O)(c1cccs1)n1nnc2ccccc21	none
CN(C)Cc1cc(C(C)(C)c2ccccc2)ccc1O	none (no result: TPT1 inh, IDE inh)
COc1ccc(-n2nnnc2SCC(N)=O)cc1	none
CCOC(=O)[C@H]1[C@H]2COc3ccccc3[C@@H]2N2C(=O)CNC(=O)[C@@]12C	Myeloid diff MLP active (no result: TPT1 inh)
CC1=CC(=O)C=C(C)C1=NOS(=O)(=O)c1ccccc1	Myeloid diff MLP inconclusive (no result: TPT1 inh, IDE inh)
Cc1cccc(NC(=O)c2sc(Cl)nc2-c2ccccc2)c1	none
COc1ccc(-c2nc3ccccc3c(=O)n2N)cc1	none
Cc1ccc(NS(=O)(=O)c2ccc(C(=O)N3CCC3)cc2)cc1	none
CN1CCCCCC1=Nc1ccc([N+](=O)[O-])cc1	none
CCCCN(C(=O)CSc1nnc2ccccn12)c1c(N)n(Cc2ccccc2)c(=O)[nH]c1=O	Myeloid diff MLP active
CCOC(=O)Nc1ccc(Oc2ccccc2)cc1	CRFBP-R2 block 56.9
NC(=O)c1ccccc1NC(=O)c1ccccc1Cl	none
O=C(Nc1ccc2c(c1)CCCN2C(=O)c1cccs1)c1ccccc1	Myeloid diff MLP active
CSc1ccccc1C(=O)Nc1cccc(C(C)O)c1 (centres undefined)	none
COc1cc(NC(=O)CSc2ncnc3scc(-c4ccccc4)c23)c(C(=O)O)cc1OC	none
COCCn1c(N)c(C(=O)NCC2CCCO2)c2nc3ccccc3nc21 (centres undefined)	none
N#Cc1c(-c2ccccc2)cc(-c2ccccc2)nc1SCC(=O)NCC(=O)O	CRFBP-R2 agonist 71.8
O=C(Nc1ccccn1)c1ccc([N+](=O)[O-])o1	none
O=C(OCC(=O)N1CCC(Cc2ccccc2)CC1)c1cncc(Br)c1	none (no result: TPT1 inh)
COc1cc(NC(=O)[C@@H](NC(=O)N2CCn3c2nc2ccccc23)C(C)C)cc(OC)c1	Myeloid diff MLP active
Cc1ccc(S(=O)(=O)N2CCOCC2)cc1NC(=O)COC(=O)c1cnc(Cl)c(Cl)c1	none (no result: TPT1 inh, IDE inh)
C[C@@H]1CN([C@H](C)CO)S(=O)(=O)c2ccc(Br)cc2O[C@@H]1CN(C)C(=O)NC1CCCC1	none (no result: IDE cell activ, TPT1 inh, IDE inh)
CC(OC(=O)c1ccc(NC(=O)CC#N)cc1)C(=O)Nc1ccc2c(c1)OCCO2 (centres undefined)	none
Cc1ccc(N(C(=O)Cn2nnc(-c3ccc(F)cc3)n2)C(CC(C)C)C(=O)NCC2CCCO2)cc1 (centres undefined)	none
